Only some compounds are listed: those with a hit (about 2.9% of all), similar ones and a draw of the others.
IP6K1 inhibitor – Primary qHTS assay for small molecule inhibitors of Inositol hexaphosphate kinase 1 (IP6K1) | IP6K1 kinase, ADP-Glo luminescence, 2 h; stronger effect = lower value | activity change, % (series mostly up to about 58 µM) | 140,000 tested, 0.81% active; in the data active = activity change below about -25%
Target sequence (Q92551 whole entry, looked up): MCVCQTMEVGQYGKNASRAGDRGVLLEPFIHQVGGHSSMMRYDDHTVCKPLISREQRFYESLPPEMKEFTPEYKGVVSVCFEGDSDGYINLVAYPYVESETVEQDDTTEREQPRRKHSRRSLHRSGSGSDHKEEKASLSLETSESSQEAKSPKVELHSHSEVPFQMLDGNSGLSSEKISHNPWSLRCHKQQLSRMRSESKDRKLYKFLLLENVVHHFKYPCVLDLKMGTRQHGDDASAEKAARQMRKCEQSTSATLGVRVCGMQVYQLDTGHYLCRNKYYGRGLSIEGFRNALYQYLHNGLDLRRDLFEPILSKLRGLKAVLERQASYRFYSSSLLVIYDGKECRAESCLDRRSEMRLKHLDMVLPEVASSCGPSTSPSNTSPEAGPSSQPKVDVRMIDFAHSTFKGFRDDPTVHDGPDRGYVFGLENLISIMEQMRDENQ
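ADP-Glo luminescence measures ADP made by human IP6K1 during a 2 h RT reaction with ATP/IP6 (mix at 1.3 mM/130 uM); top library doses 57.5 and 19.1 uM final.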
SNCA viab count – GF-AFC viability counterscreen for inhibitors of alpha-synuclein gene (SNCA) expression. Potency, µM (highest dose often 57.1 µM), hits mostly cytotoxic. 150,000 tested, 0.12% active. HEK-293-SNCA-luc viability, GF-AFC fluorescence, 24 h; note: nearly all actives have a fitted effect of over 30% in size
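Cytotoxicity counterscreen: after 24 h compound treatment of genome-edited SNCA-luciferase HEK-293 cells, live-cell protease substrate GF-AFC read by fluorescence after 30 min; activity scaled between DMSO (0%) and medium-only (-100%), curves Hill-fitted.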
SNCA expr inhib – Primary qHTS assay for inhibitors of alpha-synuclein gene (SNCA) expression | HEK-293 SNCA-luciferase knock-in, luminescence, 24 h | Potency, µM (highest dose often 57.2 µM), most hits filed as inhibitors | 140,000 tested, 0.17% active | AID 1671194, 2021; note: nearly all actives have a fitted effect of over 45% in size
KDM5B inh – Primary screen for KDM5B Histone Demethylases FDH-coupled qHTS. KDM5B demethylase, FDH-coupled NADH fluorescence (FDH is formaldehyde dehydrogenase). Lysine-specific demethylase 5B (Homo sapiens), Q9UGL1. 220,000 tested, 2.6% active. Potency, µM (top dose mostly 57.7 µM), most hits filed as inhibitors; note: nearly all actives have a fitted effect of over 70% in size
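Compound dilutions met 200 nM (final) KDM5BΔAP for 10 min at room temperature before substrate addition. The substrate mix held 12.5 µM H3K4me3 with cofactors 25 µM α-ketoglutarate and 50 µM Fe²⁺. NADH signal gain over 30 min defined activity.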
Of the large screens only hits and unclear results are named; the others gave an inactive call. Unless noted, calls come from the whole dose curve; as a rule, active = well fitted curve in the direction sought with a large enough effect; inconclusive = small, poorly fitted or top-dose-only effect, or another doubt; inactive = no such curve, though single readings can be large; an effect the other way counts as inactive or inconclusive.

CCOC(=O)c1cc2c(=O)n3ccccc3nc2n(Cc2ccco2)c1=NC(=O)c1cccc(Br)c1	KDM5B inh inconclusive
Cc1ccc(CN2CC(C(=O)N(C)CC(=O)Nc3ccc(Br)cc3C)CC2=O)cc1 (centres undefined)	none (no result: IP6K1 inhibitor, SNCA viab count, SNCA expr inhib)
Cc1noc(-c2ccc3c(c2)OCO3)c1C(=O)NCCSCc1ccco1	KDM5B inh inconclusive
Cc1ccc(C(=O)N2CCC(Oc3ncccc3C(=O)N3CCCCC3)C2)cc1C (centres undefined)	KDM5B inh 28µM
CCOCCn1cc(C2CCN(S(=O)(=O)c3cccc(Cl)c3C)CC2)c2ccccc21	KDM5B inh 28.2µM
Cc1cccc(CNC(=O)NCC2CCN(Cc3ccncc3)C2)c1 (centres undefined)	KDM5B inh 14µM
O=C(c1ccc2c(c1)OCO2)N1CCn2c(nnc2-c2cccnc2)C1	none
CN(C)C[C@@H]1CN(c2ncccn2)C[C@H]1NC(=O)c1cccc(Cl)c1	KDM5B inh 28.2µM
CCN(CCn1cccn1)C(=O)c1ccc2nc(-c3ccc(F)cc3)cn2c1	KDM5B inh 25µM
Cn1nc(C(=O)N2CCc3nc4cc[nH]n4c(=O)c3C2)c2ccccc21	KDM5B inh 32µM
O=C(CCc1ccnc(N2CCCC2)c1)N1CCN(c2cccc(Cl)c2)CC1	SNCA expr inhib inconclusive, KDM5B inh 22.4µM
COc1cccc(-c2ccc(C(=O)NCCNC(=O)C3CC3)cc2)c1	none (no result: SNCA viab count, SNCA expr inhib, KDM5B inh)
Cc1cc(C)cc(NC(=O)c2n[nH]c(=O)c3ccccc23)c1	none (no result: IP6K1 inhibitor, SNCA viab count, SNCA expr inhib)
CC1=C2CC(=O)C(C)CC/C=C(\C)CC2OC1=O (centres undefined)	none (no result: SNCA expr inhib, KDM5B inh)
O=C(O)CCNc1c(-c2ccc(F)cc2)nc2cnccn12	KDM5B inh 28µM
O=C1CC(c2ccccc2)N(C(=O)CNC(=O)c2ccccn2)CCCCCN1 (centres undefined)	KDM5B inh 28µM
COc1ccc(NC(=O)N2CCC(N3CC4CC(C3)[C@H]3CCCC(=O)N3C4)CC2)cc1OC (some centres undefined)	KDM5B inh 25µM
C=C(C)C(=O)O[C@H]1C[C@@](C)(O)C2(O)CCC(C)(/C=C3/OC(=O)C(COC)=C31)O2 (some centres undefined)	SNCA viab count 14.7µM (no result: SNCA expr inhib, KDM5B inh)
O=C(O)CCC(=O)N1N=C(c2ccsc2)CC1c1ccccc1Cl (centres undefined)	none (no result: IP6K1 inhibitor, SNCA viab count, SNCA expr inhib)
Cn1nc(C2CCNC2)c2c(C(=O)NCc3ccc(F)cc3)cc(C3CC3)nc21 (centres undefined)	KDM5B inh 79.4µM
CC1=C[C@@H](CNC(=O)CC(C)(C)C)[C@H](C(C)C)C[C@H]1CC(=O)O	KDM5B inh 28µM
C#CCN(C)C(=O)CC1COc2ccc(C(=O)NCCOC)cc2N1C (centres undefined)	KDM5B inh 31.6µM
CC(C)c1ccc(CNC(=O)c2noc(-c3ccc4c(c3)OCO4)n2)cc1	KDM5B inh 25.1µM
COCCNC(=O)c1ccc2c(c1)N(C)C(CC(=O)NCc1ccncc1)CO2 (centres undefined)	KDM5B inh inconclusive
COc1ccc(OC)c(CN2CCNc3cc(-c4ccccc4)ncc3C2)c1	SNCA viab count inconclusive
CNC(=O)NCc1cccc(OC)c1	none (no result: IP6K1 inhibitor, SNCA viab count, SNCA expr inhib)
CC(=O)Oc1ccccc1C(=O)Nc1ccc2c(c1)CN(Cc1ccc(Cl)cc1)C(=O)C(C)O2 (centres undefined)	KDM5B inh 35µM
O=C(CCNc1c(-c2cccc(F)c2)nc2cnccn12)NCc1ccccc1	SNCA viab count inconclusive, KDM5B inh 25.1µM
Cc1cc(CNC(=O)[C@@H]2CCC[C@@H](NCc3nccs3)CN(C)C(=O)C2)no1	none
O=C(c1nnc(CNc2ccccn2)n1-c1cccnc1)N1CCC[C@@H]1C(c1ccccc1)c1ccccc1	KDM5B inh 13µM
Cc1ccc(-c2ccc3nnc(CNC(=O)Cc4ccc(F)cc4)n3n2)cc1C	KDM5B inh inconclusive
COc1cccc(-c2nc(SCc3cc(=O)c4cc(C)cc(C)c4[nH]3)n[nH]2)c1	none (no result: IP6K1 inhibitor, SNCA viab count, SNCA expr inhib)
COCCC1CCOC2(CCN(C(=O)CCc3nc4ccccc4[nH]3)CC2)C1 (centres undefined)	none (no result: KDM5B inh)
Cc1[nH]c(=O)[nH]c(=O)c1CCC(=O)Nc1nc(C(C)(C)C)cs1	none (no result: IP6K1 inhibitor, SNCA viab count, SNCA expr inhib)
Cc1nc(CN2CC3(CCN(C)C3)c3cc(C(=O)NCCc4ccccc4)ccc32)cs1 (centres undefined)	KDM5B inh 28.2µM
Cc1ccc(Cl)cc1-n1nc(-c2c(C)nc3scc(CC(=O)NCCC(C)C)n3c2=O)cc1C	SNCA viab count inconclusive, KDM5B inh 22µM
Cc1ccccc1-c1cnc2[nH]cc(CC(=O)NCc3cccnc3)c2c1	KDM5B inh inconclusive
CCN1c2cc(C(=O)NCc3cccc(OC)c3OC)ccc2C(=O)N2CCCCC21 (centres undefined)	KDM5B inh inconclusive

Compound activity deposited in PubChem BioAssay by National Center for Advancing Translational Sciences (NCATS).
